# In PubChem BioAssay AID652106 (National Center for Advancing Translational Sciences (NCATS), 2013):
# In all, about 370,000 compounds went through this assay and about 500 (0.14%) were called active. Entries that show only a call come without a potency. Roughly 2% stayed inconclusive and do not appear here. The sample holds actives, similar compounds and a random draw of the others, so the mix is not that of the screen. Calls come from the whole dose curve; as a rule, active = well fitted activation curve with a large enough effect; inconclusive = small, poorly fitted or top-dose-only effect; inactive = no such curve, though single readings can be large or run the other way.
# Test: qHTS of alpha-syn Inhibitors; note: nearly all actives have a fitted effect of over 65% in size
# Conditions: Yeast expressing alpha-synuclein, BacTiter-Glo, 24 h; Potency: growth rescue; series mostly up to 46.1 µM
# Description: The goal of this project is to identify new chemical probes capable of reversing the toxicity associated with the Parkinson disease-related protein, alpha-synuclein. Compounds will be selected on their ability to restore growth in yeast cells expressing toxic levels of alpha-synuclein. These compounds will provide a complementary approach to deciphering the tangled mechanisms of toxicity and protection that we have uncovered through genome-wide genetic screens and are beginning to uncover in a large-scale proteomics analysis with mass spectroscopy. To this end, a miniaturized assay was developed to be screened against the Molecular Libraries Small Molecule Repository (MLSMR) to discover alpha-synuclein inhibitors. Please note that in the set-up this yeast-based assay compounds that inhibit as alpha-syn, have a read-out as activators. NIH Chemical Genomics Center [NCGC] NIH Molecular Libraries Probe Centers Network [MLPCN] MLPCN Grant: NS060957 Assay Submitter (PI): Susan Lindquist, Whitehead Institute/MIT
# Dispense 2.5 microL yeast galactose medium per 1536-well plate, pin compound, dispense 2.5 microL alpha-synuclein expressing yeast in galactose medium at OD600=0.02 (pregrown in raffinose medium to mid-log phase) per well, incubate for 24 hr at 30 deg C, and cell growth will be measured using 5 microL of Bactiter/Glo reagent to entire plate and read using Luminescence Protocol in ViewLux.
# Potency is the fitted concentration of half-maximal effect.
row,Compound,Potency
1,COc1ccc(Cl)cc1C(=O)NNC(=S)NC(=O)/C=C/c1ccco1,3.55 µM (active)
2,CCC(C)NC(=O)c1cc(Cl)ccc1OC (configuration not stated),inactive
3,Oc1ccc(N=Nc2nccs2)c(O)c1,2.24 µM (active)
4,C=C1C=C(C(F)F)n2ncc(C(=O)NCCc3ccccc3OC)c2N1,inactive
5,Cc1ccc(C)c2sc(NC(=O)c3ccc(S(=O)(=O)N4CCCC4)cc3)nc12,inactive
6,COc1ccc(CNC(=O)CSc2nc3ccccc3nc2Cc2ccccc2)cc1,inactive
7,Nc1ccc2nn(-c3ccc(Cl)cc3)nc2c1,inactive
8,Cc1ccc(C)c(N2CCN(C(=O)CCc3nc4ccccc4[nH]3)CC2)c1,15.8 µM (active)
9,O=S(=O)(c1cccc(C(F)(F)F)c1)N1CCN(c2nc(-c3cccs3)nc3ccccc23)CC1,inactive
10,Cc1cccc(N(C)C(=O)CS(=O)(=O)c2cccc3nsnc23)c1,inactive
11,Cc1ccc(C)c(N2CCN(C(=O)CCc3nc(-c4cccc(C(F)(F)F)c4)no3)CC2)c1,inactive
12,CCCSc1nc2sc3c(c2c(=O)n1-c1cccc(Br)c1)CC(C)(C)OC3,inactive
13,Cc1ccc(-c2nc3ccccn3c2Nc2ccc(F)cc2)o1,inactive
14,COc1ccc(OC)c(NC(=O)COC(=O)Cc2ccsc2)c1,inactive
15,CCCCCCCNc1ccc(/C=C/c2ccnc3ccccc23)cc1,inactive
16,CCOC(=O)c1c(-c2ccc(OC)cc2)oc2ccc(OCc3ccc(C(=O)OC)cc3)cc12,inactive
17,COc1ccc(N2CCN(S(=O)(=O)c3ccc(-c4coc(C)n4)cc3)CC2)cc1,inactive
18,CN(C)c1ccnc2sc(C(=O)c3ccccc3)c(N)c12,25.1 µM (active)
19,COc1ccc(CNc2nc(-c3ccc(Cl)cc3)nn2S(=O)(=O)c2ccc(C)cc2)cc1,inactive
20,CC(C)CC1C(=O)N(Cc2cn(CC3CCCCC3)nn2)CCS(=O)(=O)N1Cc1ccc(-c2ccc(Cl)cc2)cc1 (configuration not stated),1.58 µM (active)
21,CC(C)(C)OC(=O)N1CCC(c2c(C(=O)Nc3ccc4c(c3)OCO4)cnn2-c2ccccc2)CC1,inactive
22,O=C(Nc1cccc2c1CCCC2)c1ccc(F)cc1,inactive
23,COc1ccc(-c2c(-c3ccc(OC)cc3O)nc(C)nc2C(F)(F)F)cc1,inactive
24,CCC1(C)CC(=O)NC1=O (configuration not stated),inactive
25,CC1(C)Cc2ccccc2-c2c[nH]c(=O)n21,inactive
26,COc1ccc(N2C(=O)CS(=O)(=O)C23C(=O)N(Cc2ccc(C)cc2)c2ccccc23)cc1Cl (configuration not stated),inactive

row,Compound,Potency
1,COc1ccc(S(=O)(=O)Nc2cccc3cccnc23)c(N)c1,22.4 µM (active)
2,Nc1ccc(Oc2ccc(Cl)cc2)cc1,17.8 µM (active)
3,CC(=O)N1CCN(CC(=O)Nc2ccc(C)c(F)c2)CC1,inactive
4,O=C(Nc1ccc([N+](=O)[O-])cc1)c1cnn2c1NC(=C1CC1)C=C2C(F)F,inactive
5,C[N+]1(CC(=O)c2cccs2)CCOCC1,inactive
6,Cc1ccccc1NC(=O)Cn1c(=O)n(Cc2ccco2)c(=O)c2ccc(C(=O)NC3CCCC3)cc21,inactive
7,COc1cc2nc(N3CCCN(C)CC3)nc(NC(C)C)c2cc1OC,inactive
8,CO[C@H]1O[C@@H]2O[C@@]3(C)CC[C@@H]4[C@@H](C)CC[C@@H]([C@H]1C)[C@@]24OO3,inactive
9,O=[N+]([O-])c1cc2ccccc2nc1-c1ccccc1,inactive
10,CC(C)(C)C1CCC(NC(=O)c2cnn3c2NC(=C2CC2)C=C3C(F)F)CC1 (configuration not stated),inactive
11,CCOC(=O)c1ccc(NC(=O)C2CCN(S(=O)(=O)c3ccc4c(c3)CCCC(=O)N4)CC2)cc1,inactive
12,CCc1sc(C(=O)N2CCN(CC(=O)Nc3cccc(F)c3)CC2)cc1C,25.1 µM (active)
13,C/C(=N\NC(=O)c1cccc([N+](=O)[O-])c1)c1cccnc1,inactive
14,COc1ccc(-c2nc3c(c(SCC(=O)Nc4ccc(C(=O)O)cc4)n2)Cc2ccccc2O3)cc1,inactive
15,CN(C)CCCn1c(-c2ccc(Cl)cc2)csc1=Nc1ccccc1,inactive
16,OCC(O)C(O)C(O)C(O)C=Nc1ccc(/C=C/c2ccnc3ccccc23)cc1 (configuration not stated),inactive
17,CN(C)c1ccc(/C=C/c2sc3ccccc3[n+]2C)cc1,inactive
18,N#Cc1ccc[n+](CC(=O)c2ccc(O)c(O)c2)c1,inactive
19,CCc1ccccc1NC(=O)c1cnn(-c2ccc(F)cc2)c1C1CCNCC1,inactive
20,CN(N=O)c1ccc(C=C2c3ccccc3-c3ccccc32)cc1,inactive
21,CC(C)CC(=O)NC(=S)NNC(=O)c1cccc([N+](=O)[O-])c1,17.8 µM (active)
22,CCOC(=O)C(=Cc1ccccc1)C(=O)c1ccccc1,14.1 µM (active)
23,CCCCOc1ccc(C(=O)NO)cc1,inactive
24,O=C(CN1C(=O)COc2ccc(S(=O)(=O)N3CCCCCC3)cc21)N1CCN(c2cccc(C(F)(F)F)c2)CC1,inactive
25,CC(=O)c1ccc[n+](C(C)CCC(C)[n+]2cccc(C(C)=O)c2)c1 (configuration not stated),inactive
26,Cc1ccc(S(=O)(=O)N2CCN(c3nc(-n4cnc5ccccc54)nc4ccccc34)CC2)cc1,inactive

row,Compound,Potency
1,COc1ccc(Cl)cc1C(=O)NNC(=O)c1nc2nc(C)cc(C)n2n1,inactive
2,Cc1ccc(C(CNC(=O)Nc2ccccc2)N2CCN(C)CC2)cc1 (configuration not stated),inactive
3,O=[N+]([O-])c1ccc(S(=O)(=O)N2CCN(c3nc(-c4ccccc4)nc4ccccc34)CC2)cc1,inactive
4,COc1c(C)c2c(c(O)c1C/C=C(\C)CCC(=O)O)C(=O)OC2,7.08 µM (active)
5,O=C(CSc1ncc(CO)n1Cc1ccc(Cl)cc1)NCc1ccc(F)cc1,inactive
6,CCc1ccc(NC(=O)CN2CCSc3ccc(S(=O)(=O)N4CCCC4)cc32)cc1,inactive
7,Cc1ccc(-c2nnc3ccc(SCC(N)=O)nn23)cc1,inactive
8,CCOC(=O)c1ccc(NC2=CC(c3ccc(OCC)cc3)N(c3ccc(C(=O)OCC)cc3)C2=O)cc1 (configuration not stated),inactive
9,C(=Nc1ccc(/C=C/c2ccnc3ccccc23)cc1)Nc1ccc(/C=C/c2ccnc3ccccc23)cc1,inactive
10,Cc1ccc(NC(=O)NCC(c2cccnc2)N2CCOCC2)cc1 (configuration not stated),5.62 µM (active)
11,COC(=O)C1=C(C(=O)OC)[C@@H]2N(Cc3ccccc3)c3ccccc3[C@@]23C[C@@H](C(=O)OC)N(S(=O)(=O)c2ccc(C(F)(F)F)cc2)C3=N1,inactive
12,COc1cc(C(O)c2nc(-c3cnn(C)c3)cs2)ccc1F (configuration not stated),inactive
13,COc1ccc(Cn2c(=O)[nH]c3cc(C(=O)N4CCN(C(=O)c5ccco5)CC4)ccc3c2=O)cc1,inactive
14,CC(=O)c1cccc(-c2ccc(CN3C(CC(C)C)C(=O)N(Cc4cn(CC5CCCCC5)nn4)CCS3(=O)=O)cc2)c1 (configuration not stated),inactive
15,CC(C)c1cccc(C(C)C)c1Nc1cn[nH]c1,3.98 µM (active)
16,O=C(c1ccc2c(=O)n(Cc3ccco3)c(=S)[nH]c2c1)N1CCCC1,inactive
17,CN(C)Cc1cn(-c2ccccc2)nc1-c1ccccc1,inactive
18,CCOc1ccccc1CNC(=O)Nc1cn(CC(C)C)c(=O)c2ccccc12,inactive
19,Cc1c(CCO)sc[n+]1CC(=O)c1ccc2ccccc2c1,inactive
20,CCCS(=O)(=O)Nc1cccc(-c2cn3ccsc3n2)c1,inactive
21,CCCCC(CCCC)c1ccc(C=Nc2ccc(/C=C/c3ccnc4ccccc34)cc2)cc1,inactive
22,CC(C)(C)c1ccc(C(=O)C[n+]2cccc3cc(Cl)ccc32)cc1,inactive
23,COc1ccc(Oc2cn[nH]c2-c2ccc(OC)cc2O)cc1,17.8 µM (active)
24,Nc1ncnc2c1c(I)cn2[C@@H]1C[C@H](N)[C@@H](O)[C@H]1O,inactive
25,COc1ccc(C2Nc3ccc(NC(=O)COC(C)=O)cc3C(=O)N2Cc2ccccc2)cc1COc1ccc(NC(C)=O)cc1 (configuration not stated),inactive
26,O=C(CCS(=O)(=O)c1ccc2c(c1)NC(=O)CO2)Nc1cccc(C(F)(F)F)c1,inactive

row,Compound,Potency
1,COc1ccc(CN(Cc2ccccc2)C(=O)c2ccc(O)cc2)cc1COc1ccc(NC(C)=O)cc1,inactive
2,CC1CC2C3CCC4=CC(=O)C=C[C@]4(C)[C@@]3(F)[C@@H](O)C[C@]2(C)[C@@]1(O)C(=O)CO (some centres not stated),inactive
3,CSc1ccc(C2C(C(=O)Nc3ccccc3)=C(C)Nc3nc4ccccc4n32)cc1 (configuration not stated),inactive
4,Cc1ccc(C)c(N2CCN(C(=O)Cn3ncn4cccc4c3=O)CC2)c1,inactive
5,Cc1csc(NCC(=O)c2c[nH]c3ccccc23)n1,inactive
6,COc1cc2[nH]c(C)c(CCN3CCN(c4ccccc4)CC3)c2cc1OC,inactive
7,CSc1n[nH]c(-c2ccco2)n1,inactive
8,CCCCCCC1(C)NC(c2ccc3c(c2)OCO3)=CC(c2ccccc2O)N1 (configuration not stated),inactive
9,CN(C(=N)N)c1ccc(/C=C2\C=Cc3ccccc32)cc1,inactive
10,OC[C@@H]1O[C@H](n2cnc3c(SCc4ccccc4)ncnc32)[C@H](O)[C@H]1O,inactive
11,CCC(CC)C(=O)N1CCc2cc(OC)c(OC)cc2C1COc1ccc(F)cc1 (configuration not stated),inactive
12,O=C(COC(=O)c1ccc(Oc2ccccc2)cc1)Nc1nnc(-c2ccccc2)o1,22.4 µM (active)
13,CN(CCC#N)c1ccc(C=O)cc1,inactive
14,COCc1cccc(-c2csc(C(O)c3ccc(F)cc3)n2)c1 (configuration not stated),inactive
15,Cc1nn(C)c(Oc2ccc(Cl)cc2)c1C=O,inactive
16,Cc1ccc(C=O)cc1Cl,inactive
17,O=C1CSC2(C(=O)N(Cc3ccccc3)c3ccccc32)N1c1cccc(F)c1 (configuration not stated),inactive
18,Cc1cccc(NC(=O)COC(=O)c2ccccc2OCc2cccc(Br)c2)c1,inactive
19,Oc1ccc(Cl)cc1C1C=C(c2ccc3c(c2)OCO3)NC(c2c(F)cccc2Cl)N1 (configuration not stated),inactive
20,COc1cc(OC)c(/C=C/c2ccnc3ccccc23)c(OC)c1,inactive
21,COc1ccc(-c2[nH]ncc2CN(C)Cc2c(C)n[nH]c2C)c(OC)c1,inactive
22,O=C(Oc1ccc([N+](=O)[O-])cc1)c1ccc2ccccc2n1,inactive
23,CCOC(=O)/C(=C\c1ccc([N+](=O)[O-])cc1)C(=O)c1cc(C(C)=O)c(Nc2ccccc2)s1,inactive
24,COc1cc(OC)c(OC)cc1/C=C1\C=Cc2ccccc21,inactive
